Here are results for 8 compounds from PubChem BioAssay (EPA / NIEHS).

Active and inactive are the calls of the source. How the source made its calls: active means hit-call score of the fitted dose curve at least 0.9, where 1 is the maximum; inactive means score below 0.9.

Read-out in assay [1]: TIMP metallopeptidase inhibitor 1 (TIMP1), TIMP1 (gene 7076)
Nature of the assay: BSK_hDFCGF_TIMP1: BioMAP Diversity Plus: hDFCGF Assay for TIMP metallopeptidase inhibitor 1 (TIMP1) Biomarker Activity (AID 2283062). The note with it: primary human foreskin fibroblasts; actives raise or lower the signal. Summed up:
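Bidirectional curve fitting against DMSO baseline yielded this endpoint, based on ELISA detection of TIMP-1 in primary human foreskin fibroblasts exposed to compound for 24 h.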

Read-out in assay [2]: Matrix Metallopeptidase 1 (MMP1), MMP1 (gene 4312)
Nature of the assay: BSK_hDFCGF_MMP1: BioMAP Diversity Plus: hDFCGF Assay for Matrix Metallopeptidase 1 (MMP1) Biomarker Activity (AID 2283064). The note with it: primary human foreskin fibroblasts; actives raise or lower the signal. Summed up:
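ELISA read-out of MMP1 from human foreskin fibroblasts (primary skin cells), 24 h post-dose. Gain or loss of signal was fitted bidirectionally versus DMSO negative control; cytotoxicity was checked by SRB in parallel cultures.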

Read-out in assay [3]: Vascular cell adhesion molecule 1 (VCAM1), VCAM1 (gene 7412)
Nature of the assay: BSK_hDFCGF_VCAM1: BioMAP Diversity Plus: hDFCGF Assay for Vascular cell adhesion molecule 1 (VCAM1) Biomarker Activity (AID 2283065). The note with it: primary human foreskin fibroblasts; actives raise or lower the signal. Summed up:
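Measured after 24 h chemical treatment of primary human skin fibroblasts, VCAM-1 was detected by ELISA and concentration-response analysed in both directions versus DMSO vehicle.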

Read-out in assay [4]: Plasminogen activator inhibitor-1 (PAI1), SERPINE1 (gene 5054)
Nature of the assay: BSK_hDFCGF_PAI1: BioMAP Diversity Plus: hDFCGF Assay for Plasminogen activator inhibitor-1 (PAI1) Biomarker Activity (AID 2283066). The note with it: primary human foreskin fibroblasts; actives raise or lower the signal. Summed up:
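PAI-1 levels in human dermal foreskin fibroblasts were quantified by ELISA 24 h after dosing, with gain or loss analysed against DMSO. Overt cytotoxicity was checked by sulforhodamine B total-protein staining in parallel cultures.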

Read-out in assay [5]: Intercellular Adhesion Molecule 1 (ICAM1), ICAM1 (gene 3383)
Nature of the assay: BSK_KF3CT_ICAM1: BioMAP Diversity Plus: KF3CT Assay for Intercellular Adhesion Molecule 1 (ICAM1) Biomarker Activity (AID 2283067). The note with it: primary human keratinocytes with fibroblasts; actives raise or lower the signal. Summed up:
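Bidirectional curve fitting against a DMSO baseline was applied to ICAM-1 ELISA signal from primary human skin co-cultures harvested 24 h after treatment, with SRB staining of parallel wells for overt cytotoxicity.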

Read-out in assay [6]: Interferon-gamma inducible Protein 10 (IP10), CXCL10 (gene 3627)
Nature of the assay: BSK_KF3CT_IP10: BioMAP Diversity Plus: KF3CT Assay for Interferon-gamma inducible Protein 10 (IP10) Biomarker Activity (AID 2283068). The note with it: primary human keratinocytes with fibroblasts; actives raise or lower the signal. Summed up:
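In a primary skin co-culture of keratinocytes and fibroblasts, IP-10 is quantified by ELISA at 24 h after dosing. SRB staining of parallel wells monitors overt toxicity. Curves are fitted both directions against DMSO.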

Assay [7] can be described thus: BSK_KF3CT_SRB: Viability Assessment in the BioMAP Diversity Plus: KF3CT Assay (AID 2283069).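 Further: read 24 h after compound addition.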 The note with it: primary human keratinocytes with fibroblasts. Summed up: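 SRB read-out at 560 nm (0.1% stain, TCA-fixed cells) gauges overt cytotoxicity in a human skin keratinocyte–fibroblast co-culture 24 h post-dosing. Signal change was fitted bidirectionally relative to DMSO control.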

Read-out in assay [8]: Interleukin-1 alpha (IL1a), IL1A (gene 3552)
Nature of the assay: BSK_KF3CT_IL1a: BioMAP Diversity Plus: KF3CT Assay for Interleukin-1 alpha (IL1a) Biomarker Activity (AID 2283070). The note with it: primary human keratinocytes with fibroblasts; actives raise or lower the signal. Summed up: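 Primary skin co-culture (keratinocytes, foreskin fibroblasts), 24 h exposure; ELISA for IL-1a; bidirectional curve fit vs DMSO.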

Read-out in assay [9]: TIMP metallopeptidase inhibitor 2 (TIMP2), TIMP2 (gene 7077)
Nature of the assay: BSK_KF3CT_TIMP2: BioMAP Diversity Plus: KF3CT Assay for TIMP metallopeptidase inhibitor 2 (TIMP2) Biomarker Activity (AID 2283071). The note with it: primary human keratinocytes with fibroblasts; actives raise or lower the signal. Summed up:
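TIMP-2 measured by ELISA at 24 h in human keratinocyte/fibroblast primary co-cultures exposed to chemicals. Both increases and decreases were fitted against DMSO. Parallel cultures were stained with SRB for total protein as an overt-cytotoxicity check.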

Read-out in assay [10]: Transforming growth factor beta 1 (TGFb1), TGFB1 (gene 7040)
Put plainly: BSK_KF3CT_TGFb1: BioMAP Diversity Plus: KF3CT Assay for Transforming growth factor beta 1 (TGFb1) Biomarker Activity (AID 2283072). The note with it: primary human keratinocytes with fibroblasts; actives raise or lower the signal. The method in brief:
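ELISA quantifies TGF-b1 at 24 h post-dose in a primary human skin co-culture of keratinocytes and fibroblasts, with gain or loss judged against DMSO. Parallel SRB total-protein staining flags overt cytotoxicity.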

Read-out in assay [11]: Matrix Metallopeptidase 9 (MMP9), MMP9 (gene 4318)
Nature of the assay: BSK_KF3CT_MMP9: BioMAP Diversity Plus: KF3CT Assay for Matrix Metallopeptidase 9 (MMP9) Biomarker Activity (AID 2283074). The note with it: primary human keratinocytes with fibroblasts; actives raise or lower the signal. Summed up:
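ELISA read-out of MMP-9 at 24 h post-dosing in a co-culture of human skin keratinocytes and foreskin fibroblasts. Gain or loss of signal was fitted in both directions against DMSO.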

Read-out in assay [12]: urokinase plasminogen activator (uPA), PLAU (gene 5328)
Put plainly: BSK_KF3CT_uPA: BioMAP Diversity Plus: KF3CT Assay for urokinase plasminogen activator (uPA) Biomarker Activity (AID 2283075). The note with it: primary human keratinocytes with fibroblasts; actives raise or lower the signal. The method in brief:
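Skin co-culture (keratinocytes + foreskin fibroblasts), human primary; 24 h post-dose; uPA by ELISA; gain/loss fit vs DMSO baseline.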

Read-out in assay [13]: CD40, CD40 (gene 958)
Nature of the assay: BSK_LPS_CD40: BioMAP Diversity Plus: LPS Assay for CD40 Biomarker Activity (AID 2283076). The note with it: primary human HUVEC with PBMC; actives raise or lower the signal. Summed up:
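Using a multiplexed primary human co-culture (umbilical vein endothelium plus PBMC), CD40 was read by ELISA 24 h after dosing, with cytotoxicity tracked by sulforhodamine B staining of parallel cultures and activity fitted bidirectionally versus DMSO.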

Read-out in assay [14]: E-selectin (Homo sapiens) (UniProt P16581)
Put plainly: BSK_LPS_Eselectin: BioMAP Diversity Plus: LPS Assay for Eselectin Biomarker Activity (AID 2283077). The note with it: primary human HUVEC with PBMC; actives raise or lower the signal. Summed up: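 Dose chemical onto LPS-driven HUVEC/PBMC co-culture; after 24 h, run ELISA for E-selectin; fit up- and down-going responses relative to DMSO control.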

Assay [15] can be described thus: BSK_LPS_SRB: Viability Assessment in the BioMAP Diversity Plus: LPS Assay (AID 2283079).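 Further: total protein by sulforhodamine B absorbance as a cytotoxicity measure; measured one day after compound addition.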 The note with it: primary human HUVEC with PBMC. The method in brief:
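Cytotoxicity endpoint in human endothelial–PBMC co-culture: 24 h exposure, then SRB (0.1%) staining, 560 nm read.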

Read-out in assay [16]: Interleukin-1 alpha (IL1a), IL1A (gene 3552)
Put plainly: BSK_LPS_IL1a: BioMAP Diversity Plus: LPS Assay for Interleukin-1 alpha (IL1a) Biomarker Activity (AID 2283080). The note with it: primary human HUVEC with PBMC; actives raise or lower the signal. The method in brief: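 Primary human HUVEC and PBMC co-culture stimulated with LPS is dosed and harvested at 24 h. Both increases and decreases in ELISA-measured IL-1a are scored relative to DMSO.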

Read-out in assay [17]: Monocyte Chemoattractant Protein-1 (MCP1), CCL2 (gene 6347)
Put plainly: BSK_LPS_MCP1: BioMAP Diversity Plus: LPS Assay for Monocyte Chemoattractant Protein-1 (MCP1) Biomarker Activity (AID 2283081). The note with it: primary human HUVEC with PBMC; actives raise or lower the signal. Summed up: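 Values derive from bidirectional fitting against DMSO of ELISA-measured MCP-1 in a human primary endothelial and mononuclear cell co-culture, 24 h after chemical addition under LPS activation.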

Read-out in assay [18]: Monokine induced gamma interferon (MIG), CXCL9 (gene 4283)
Nature of the assay: BSK_hDFCGF_MIG: BioMAP Diversity Plus: hDFCGF Assay for Monokine induced gamma interferon (MIG) Biomarker Activity (AID 2283063). The note with it: primary human foreskin fibroblasts; actives raise or lower the signal. The method in brief:
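Endpoint derived by bidirectional fitting relative to DMSO; MIG quantified via ELISA in primary human foreskin fibroblasts harvested 24 h after dosing.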

Read-out in assay [19]: Interleukin-8 (IL8), CXCL8 (gene 3576)
Put plainly: BSK_LPS_IL8: BioMAP Diversity Plus: LPS Assay for Interleukin-8 (IL8) Biomarker Activity (AID 2283078). The note with it: primary human HUVEC with PBMC; actives raise or lower the signal. The method in brief:
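In this LPS system, chemical-treated human umbilical vein endothelium/PBMC co-cultures were harvested at 24 h for IL-8 ELISA.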

Read-out in assay [20]: C-C motif chemokine 2 (Homo sapiens) (UniProt P13500)
Put plainly: BSK_KF3CT_MCP1: BioMAP Diversity Plus: KF3CT Assay for Monocyte Chemoattractant Protein 1 (MCP1/CCL2) Biomarker Activity (AID 2283073). The note with it: primary human keratinocytes with fibroblasts; actives raise or lower the signal. The method in brief: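 Biomarker MCP-1 is measured by ELISA in primary human keratinocytes co-cultured with foreskin fibroblasts, 24 h after chemical treatment; DMSO serves as the negative control and activity baseline.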

Sequence of E-selectin (Homo sapiens) (P16581 whole entry, looked up): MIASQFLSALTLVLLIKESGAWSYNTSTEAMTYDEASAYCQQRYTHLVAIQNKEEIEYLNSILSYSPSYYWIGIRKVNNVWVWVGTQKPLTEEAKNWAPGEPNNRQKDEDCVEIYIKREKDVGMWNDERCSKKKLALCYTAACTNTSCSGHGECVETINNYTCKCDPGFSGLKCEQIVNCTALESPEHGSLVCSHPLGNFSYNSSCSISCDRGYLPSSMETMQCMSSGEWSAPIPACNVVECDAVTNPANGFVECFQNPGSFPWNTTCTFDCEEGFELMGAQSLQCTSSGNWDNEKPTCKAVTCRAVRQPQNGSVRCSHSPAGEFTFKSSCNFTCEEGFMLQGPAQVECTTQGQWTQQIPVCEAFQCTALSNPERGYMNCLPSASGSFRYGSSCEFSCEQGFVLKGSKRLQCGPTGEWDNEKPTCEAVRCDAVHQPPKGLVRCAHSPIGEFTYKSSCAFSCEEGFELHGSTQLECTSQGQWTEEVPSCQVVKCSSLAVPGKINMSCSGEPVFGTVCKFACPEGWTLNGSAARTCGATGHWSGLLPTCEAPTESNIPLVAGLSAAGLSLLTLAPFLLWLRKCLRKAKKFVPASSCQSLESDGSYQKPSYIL

For `CCCCCCCC(=O)OC`, the outcome in assay [1], in assay [2], in [3], in [4], in [5] and in assay [6] was inactive. In addition, the result in assay [7], in [8], in assay [9], in assay [10], in assay [11] and in assay [12] was inactive. Also, the outcome in assay [13], in [14], in assay [15], in assay [16] and in assay [17] was inactive.
As for `COc1ccc(C(=O)Nc2nc3ccccc3c(NCc3ccccc3)c2C#N)cc1`, the outcome in assay [1], in [18], in assay [3], in assay [4], in assay [5] and in [6] was inactive. For the same compound, the result in assay [7], in assay [8], in assay [9], in assay [10], in assay [11] and in assay [12] was inactive. In addition, the outcome in assay [14], in assay [19], in assay [16] and in assay [17] was inactive. Also, in assay [13], the AC50 is 3.97 µM (active).
In the case of `CS(=O)(=O)c1ccc([C@@H](C[C@H]2CCC(=O)C2)C(=O)Nc2cnccn2)cc1Cl`, the result in assay [1], in assay [2], in assay [3], in assay [4], in [5] and in assay [6] was inactive. Besides, the outcome in [7], in [8], in [10], in assay [20], in assay [11] and in assay [12] was inactive. Also, the outcome in assay [13], in [14], in [19], in assay [16] and in assay [17] was inactive.
As for `O=C(O)c1[nH]n(-c2ccc(S(=O)(=O)O)cc2)c(=O)c1N=Nc1ccc(S(=O)(=O)O)cc1`, the outcome in assay [1], in [2], in assay [3], in assay [4], in [5] and in assay [6] was inactive. The outcome in assay [7], in assay [8], in [9], in assay [10], in assay [11] and in [12] was inactive. Besides, the outcome in assay [13], in [14], in assay [16] and in assay [17] was inactive.
As for `CC(C)(O)c1ccc(CNC(=O)c2cccnc2Oc2ccc(F)cc2)cc1`, the outcome in [1], in assay [18], in [3], in [5], in assay [6] and in assay [8] was inactive. Besides, the outcome in assay [9], in assay [10], in assay [11], in [12], in [13] and in assay [14] was inactive. Moreover, the result in [19], in [16] and in [17] was inactive. Also, in assay [4], the AC50 is 0.457 µM (active).
As for `CCC(C)N(C)C(=O)c1cc2ccccc2c(-c2ccccc2Cl)n1` (stereo not given), the result in assay [1], in assay [2], in assay [3], in assay [4], in assay [5] and in assay [6] was inactive. Besides, the outcome in assay [8], in assay [9], in [10], in assay [11], in assay [12] and in [13] was inactive. The result in [14], in assay [19], in [15], in assay [16] and in [17] was inactive.
As to `O=C(O)CN(CC(=O)O)CC(=O)O`, the outcome in assay [1], in [2], in assay [3], in assay [4], in assay [5] and in [6] was inactive. Moreover, the result in assay [8], in assay [9], in assay [10], in assay [11], in assay [12] and in [13] was inactive. The result in assay [14], in assay [19], in [15], in assay [16] and in assay [17] was inactive.
For `CC(COCC(C)OC(=O)c1ccccc1)OC(=O)c1ccccc1` (stereo not given), the result in assay [1], in [2], in assay [3], in [4], in assay [5] and in [6] was inactive. The result in assay [7], in assay [8], in [9], in assay [10], in assay [20] and in assay [11] was inactive. Also, the result in [12], in assay [13], in [14], in assay [15], in assay [16] and in assay [17] was inactive.
